Data: PubChem BioAssay (NCI)
This is part of a sample that, as a whole, favours compounds with a hit. Of some 83,000 tested, about 20% had one in any assay.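 For each line, cells grew in 96-well plates with the test compound present at a single concentration for 48 hours.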 Activity calls are given as the source filed them. Rule for the calls: active = growth percent below 10; inactive = the rest.

How the values were obtained:
Experiment in all cases: NCI-60 one-dose screen, 48 h (100 = growth as untreated, 0 = no growth, -100 = all killed)
[1] = tested on: DU-145 prostate; conditions: 10 µM unless noted
[2] = tested on: MALME-3M melanoma; conditions: 10 µM unless noted
[3] = tested on: MDA-MB-231 breast; conditions: 10 µM unless noted
[4] = tested on: RXF 393 renal; conditions: 10 µM unless noted
[5] = tested on: SF-268 CNS; conditions: 10 µM unless noted
[6] = tested on: SF-295 CNS; conditions: 10 µM unless noted
[7] = tested on: SF-539 CNS; conditions: 10 µM unless noted
[8] = tested on: M14 melanoma; conditions: 10 µM unless noted
[9] = tested on: HCT-15 colon; conditions: 10 µM unless noted
[10] = tested on: HT29 colon; conditions: 10 µM unless noted
[11] = tested on: SNB-75 CNS; conditions: 10 µM unless noted
[12] = tested on: SNB-19 CNS; conditions: 10 µM unless noted
[13] = tested on: U251 CNS; conditions: 10 µM unless noted
[14] = tested on: PC-3 prostate; conditions: 10 µM unless noted
[15] = tested on: SK-MEL-5 melanoma; conditions: 10 µM unless noted
[16] = tested on: UACC-62 melanoma; conditions: 10 µM unless noted
[17] = tested on: LOX IMVI melanoma; conditions: 10 µM unless noted
[18] = tested on: SK-MEL-28 melanoma; conditions: 10 µM unless noted
[19] = tested on: UACC-257 melanoma; conditions: 10 µM

Measured: growth

COCCOc1ccc(-c2csc(NC(=O)CN3CCN(CCO)CC3)n2)cc1NS(=O)(=O)c1cccc2c(N(C)C)cccc12
active: [8] -71.7% | [10] -68.5%
inactive: [1] 92.5% | [2] 40.1% | [3] 79.3% | [4] 65.1% | [5] 90.5% | [6] 70.3% | [7] 61.9% | [9] 85% | [11] 88.6% | [12] 62.2% | [13] 49.1% | [14] 76.1% | [15] 86.5% | [16] 80.5% | [17] 11.8% | [18] 30.8%

COc1ccc([C@H]2[C@H](O)C(=O)N2c2cc(OC)c(OC)c(OC)c2)cc1
active: [7] -20.3% | [9] 9.24% | [10] -2.31% | [13] 8.04% | [15] 0.112%
inactive: [1] 17.8% | [2] 59.9% | [3] 25% | [4] 21.8% | [5] 47.5% | [6] 14.1% | [8] 10.3% | [11] 49.6% | [12] 29% | [14] 13.9% | [16] 20.6% | [17] 15.1% | [18] 62.8%

C=C1C(=O)O[C@@H]2C[C@@H](C)/C=C\C(=O)[C@](C)(OC(C)=O)C[C@H](OC(=O)/C(C)=C\C)[C@@H]12
active: [1] 3.77% | [2] -36.4% | [3] -71.8% | [4] -88.1% | [5] -1.46% | [7] -57.5% | [19] -76.1% | [8] -37.1% | [9] -26% | [10] -48.6% | [13] 2.55% | [14] 1.27% | [17] -75.1%
inactive: [6] 70.6% | [11] 38.2% | [12] 60.1%

COCCOc1ccc(-c2csc(NC(C)=O)n2)cc1NS(=O)(=O)c1cccc2c(N(C)C)cccc12
inactive: [1] 98.3% | [2] 83.9% | [3] 80.2% | [4] 91.7% | [5] 96.2% | [6] 95.9% | [7] 90.9% | [8] 94% | [9] 94.5% | [10] 89.3% | [11] 94.2% | [12] 71% | [13] 99.5% | [14] 68.5% | [15] 78.8% | [16] 60.8% | [17] 98.4% | [18] 83.1%

Cc1cc(=O)n2nc(-c3c[nH]c4ccccc34)sc2n1
inactive: [1] 107% | [2] 85% | [3] 90.6% | [4] 105% | [5] 102% | [6] 103% | [7] 92.7% | [8] 107% | [9] 93.5% | [10] 107% | [11] 99.8% | [12] 97.3% | [13] 94.2% | [14] 98.3% | [15] 98.5% | [16] 92% | [17] 95.7% | [18] 96.5%

CC1OC(O[C@@H]2C(O)C(CO)OC(O[C@H]3COC(O[C@H]4CC[C@]5(C)[C@H]6CC[C@]78OC[C@@]9(CC[C@](C)(C=O)C[C@H]97)[C@H](O)C[C@@]8(C)[C@]6(C)CC[C@H]5C4(C)C)[C@@H](OC4OC(CO)[C@@H](O)[C@@H](O)[C@@H]4O)[C@@H]3O)[C@H]2OC2OC[C@@H](O)[C@@H](O)[C@@H]2O)[C@@H](O)[C@@H](O)[C@H]1O (stereo partly drawn)
active: [2] -69.7% | [3] -48.4% | [4] -36.2% | [5] -56.3% | [6] -59.2% | [7] 1.77% | [19] -78% | [8] -47.3% | [10] 6.44% | [11] -65.2% | [12] -49.2% | [13] -87.5% | [14] -80.5% | [17] -5.38%
inactive: [1] 41.8% | [9] 83.7%

CCNCCCn1c2c(c3cc(OC)c(OC)cc3c1=O)C(=O)c1cc(OC)cnc1-2
inactive: [1] 19.6% | [2] 62.9% | [3] 16.3% | [4] 13.6% | [5] 39.5% | [6] 14.8% | [8] 13.9% | [9] 22% | [11] 17.1% | [12] 25.3% | [14] 46.5% | [18] 64.7%
active: [7] -7.15% | [10] -60.9% | [13] -16.1% | [15] -18.2% | [16] 5.63% | [17] -8.19%

COc1cc2c3c(n(CCCN4CCC[C@H]4C(N)=O)c(=O)c2cc1OC)-c1cc2c(cc1C3=O)OCO2
inactive: [1] 16.2% | [2] 27.5% | [3] 17.3% | [5] 27.6% | [9] 11.9% | [11] 12% | [12] 21.2% | [14] 39.7% | [18] 52.1%
active: [4] 7.89% | [6] 7.46% | [7] -2.78% | [8] 6.29% | [10] 6.94% | [13] -21.6% | [15] -46.1% | [16] -43.5% | [17] -28.3%

COc1cnc2c(c1)C(=O)c1c-2n(CCCNCC2CC2)c(=O)c2cc(F)ccc12
active: [1] 4.61% | [2] -12.2% | [3] -25.2% | [4] -47.5% | [6] -7.51% | [7] -65.6% | [9] 0.625% | [10] -62.7% | [11] -7.63% | [12] 4.94% | [13] -50.4% | [14] 9.61% | [15] -82.8% | [16] -56.2% | [17] -59.4%
inactive: [5] 14.6% | [8] 15% | [18] 22.8%
